A short description of assay [1]: qHTS assay for small molecules that induce genotoxicity in human embryonic kidney cells expressing luciferase-tagged ATAD5 (AID 651632). Also: nearly all actives have a fitted effect of over 15% in size. Also: potency is read from the fitted curve at half-maximal effect. In a few lines:
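A rise in luciferase signal from ATAD5-tagged HEK293T cells marks genetic stress. Cells were exposed to compounds for 16 hr at 37C, 5% CO2, then luciferase was quantified after a 30 min room-temperature incubation with Amplite.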
A general note: Quantitative high-throughput screening tests each substance at several concentrations.

The nature of assay [2]: qHTS assay for small molecule agonists of the p53 signaling pathway - cell viability (AID 651633; calls by dose curve; also: nearly all actives have a fitted effect of over 30% in size; also: potency is read from the fitted curve at half-maximal effect). In a few lines: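 p53RE-bla cells, seeded at 4,000 per well and rested 5 h at 37 C/5% CO2, received compounds in DMSO for 16 h at 37 C. CellTiter-Glo was then added, and luminescence was read after 30 min at room temperature to gauge cytotoxicity.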
A short description of assay [3]: qHTS assay for small molecules that induce genotoxicity in human embryonic kidney cells expressing luciferase-tagged ATAD5 - cell viability (AID 651634; calls by dose curve; also: nearly all actives have a fitted effect of over 25% in size). In a few lines:
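Cytotoxicity counter-readout: after 15.5 hr compound treatment at 37C, live-cell protease activity in ATAD5-luciferase HEK293T cells measured by CellTiter-Fluor fluorescence, 30 min development at 37C.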

Assay [4] in a line: qHTS assay for small molecule disruptors of the mitochondrial membrane potential - cell viability (AID 720634; calls by dose curve;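 also: human HepG2 liver cancer cells; series mostly up to about 83 µM; nearly all actives have a fitted effect of over 20% in size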). The essentials: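 Cytotoxicity was quantified from ATP content by CellTiter-Glo luminescence in the same wells as the MMP dye read-out. HepG2 (2,000 cells/well) were plated overnight and exposed to compounds for 1 hr at 37 C.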
The nature of assay [5]: qHTS assay to test for compound auto fluorescence at 590 nm (red) in HepG2 cells (AID 720674). In a few lines:
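Compound auto-fluorescence is scored relative to Rose Bengal sodium, measured at 540/590 nm in live HepG2 cultures after 1 hr compound contact (37 C, 5% CO2).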

The nature of assay [6]: qHTS assay to test for compound auto fluorescence at 535 nm (green) in HepG2 cells (AID 720675).
The nature of assay [7]: qHTS assay to test for compound auto fluorescence at 460 nm (blue) in HEK293 cells (AID 720678). In a few lines: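 Auto fluorescence in the blue band was quantified as triamterene equivalency. HEK293 cells were seeded at 2,000/well, dosed after a 4-5 hr attachment, and kept overnight at 37C before the 405/460 nm reading.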
The nature of assay [8]: qHTS assay to test for compound auto fluorescence at 590 nm (red) in HEK293 cells (AID 720679). In a few lines: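 Autofluorescence equivalency to Rose Bengal sodium, 540/590nm, in HEK293 cells exposed overnight to 23 nL compound per well.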
Assay [9] in a line: qHTS assay for small molecule disruptors of the mitochondrial membrane potential (AID 720635). Also: potency is read from the fitted curve at half-maximal effect. The essentials:
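HepG2 cells (2,000/well) attached overnight at 37C, then took compound for 1 hr at 37C, 5% CO2. Mito-MPS dye was added for 30 min; fluorescence was read at 490/535 nm (monomers) and 540/590 nm (aggregates).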

A number with no mark means an inactive call. Results filed as inconclusive are left out. Calls of active or inactive are those of the source. Unless noted, calls follow the shape of the dose curve; as a rule, active = well fitted curve in the direction sought with a large enough effect in the repeat runs; inconclusive = weak or mixed curves; inactive = no such curve, though single readings can be large; an effect the other way counts as inactive or inconclusive.

With `CC1=C2[C@H](/C=C(\C)C(=O)O)CC[C@@H](C)[C@H]2CC1`, the Potency entry in assay [1], in assay [2], in assay [3] and in [4] was “inactive” throughout. Besides, the call in assay [5], in assay [6], in [7] and in assay [8] was inactive.

For the molecule `CCCCCCCCCCCCOCCOS(=O)(=O)O`, the Potency result in assay [1], in [3] and in assay [4] was “inactive” in each case. Moreover, in assay [2], the Potency is 61.1 µM (active). For the same molecule, the molecule was classed as inactive in assay [5], in assay [6], in [7] and in assay [8].

Regarding `Nc1ccc(Oc2ccc(N)c(N)c2)cc1`, the Potency was 30.6 µM (active) in assay [1] and 17.2 µM (active) in assay [9]. The Potency entry in [2], in assay [3] and in assay [4] was “inactive” in each case. The molecule was called inactive in assay [5], in [6], in [7] and in [8].

As to `CC1CN(c2ccccc2)NC1=O` (configuration not stated), the Potency result in assay [1], in assay [2], in assay [3] and in assay [4] was “inactive” each time. The result in [5], in [6], in assay [7] and in assay [8] was inactive.

With `NS(=O)(=O)c1cc(-c2nn[nH]n2)c(NCc2cccs2)cc1Cl`, the Potency entry in assay [1], in assay [2], in assay [3] and in assay [4] was “inactive” throughout. For the same molecule, the call in assay [6], in [7] and in [8] was inactive.

As for `O=C(O)[C@@H]1CSCN1`, the Potency result in [1], in assay [2], in [3], in assay [4] and in [9] was “inactive” in each case. In addition, the result in assay [6], in assay [7] and in [8] was inactive.

In the case of `CC(=O)OC1C2(C)CCC(C2)C1(C)C` (configuration not stated), the Potency entry in [1], in assay [2], in assay [3], in assay [4] and in assay [9] was “inactive” throughout. The call in assay [5], in assay [6], in assay [7] and in assay [8] was inactive.

For the molecule `O=c1oc2c(O)c(O)cc3c(=O)oc4c(O)c(O)cc1c4c23`, the Potency entry in assay [1], in assay [2], in assay [3], in assay [4] and in assay [9] was “inactive” throughout. Moreover, the result in assay [6], in assay [7] and in assay [8] was inactive.

For the molecule `O=C1CCCCC1C1CCCCC1` (configuration not stated), the Potency result in [1], in assay [2], in assay [3] and in assay [4] was “inactive” in each case. Also, the outcome in assay [5], in assay [6], in assay [7] and in assay [8] was inactive.

`CCOC(=O)CS`: the Potency entry in [1], in [2], in assay [3] and in assay [4] was “inactive” throughout. Also, the result in assay [5], in assay [6], in assay [7] and in assay [8] was inactive.

Regarding `CCCNC(C)(C)COC(=O)c1ccccc1`, the Potency entry in assay [1], in assay [2], in assay [3], in assay [4] and in assay [9] was “inactive” each time. Besides, the call in assay [5], in assay [6], in assay [7] and in assay [8] was inactive.

Regarding `CCCCN1C[C@H](O)[C@@H](O)[C@H](O)[C@H]1CO`, the Potency entry in assay [1], in assay [2], in assay [3] and in [4] was “inactive” each time. In addition, the outcome in assay [5], in assay [6], in assay [7] and in assay [8] was inactive.

Consider `N#Cc1ccc(C(c2ccc(C#N)cc2)n2cncn2)cc1`, for which the Potency entry in assay [1], in [2], in assay [3], in assay [4] and in [9] was “inactive” in each case. Further, the call in assay [5], in [6], in [7] and in [8] was inactive.

`Clc1cccc(-c2cc(Cl)cc(Cl)c2)c1`: the Potency entry in assay [1], in assay [3] and in [4] was “inactive” throughout. Besides, the molecule was classed as inactive in assay [5], in assay [6], in assay [7] and in [8].

With `CN(CCCN1c2ccccc2CCc2ccccc21)CC(=O)c1ccc(Cl)cc1`, the Potency entry in [2], in [3] and in assay [4] was “inactive” throughout. Further, the molecule was called inactive in [6], in assay [7] and in assay [8].

Consider `CCCCCCCCc1ccc(S(=O)(=O)O)cc1`, for which the Potency entry in [1], in assay [3] and in assay [4] was “inactive” throughout. In addition, the call in assay [5], in [6], in [7] and in [8] was inactive.

As to `COc1ccc(Nc2ccc(OC)cc2)cc1`, the Potency result in assay [2] and in assay [4] was “inactive” in each case. In addition, the result in assay [5], in [6], in [7] and in assay [8] was inactive.

On to `CCN(CC)CC1CCCCN1CC(=O)N1c2ccccc2C(=O)Nc2cccnc21` (configuration not stated), for which the Potency entry in [1], in [3], in assay [4] and in assay [9] was “inactive” each time. In addition, the outcome in [5], in [6], in [7] and in assay [8] was inactive.

Take `CCCCCCCCCCCCCCCCOP(=O)([O-])OCC[N+](C)(C)C`: the Potency result in [2], in assay [3] and in assay [4] was “inactive” each time. Besides, the molecule was classed as inactive in assay [5], in assay [6], in [7] and in [8].

Consider `CC(C)O`, for which the Potency entry in assay [1], in [3], in assay [4] and in [9] was “inactive” throughout. The call in assay [5], in [6], in [7] and in [8] was inactive.

On to `Cc1c(N)cccc1N`, for which the Potency result in assay [2], in assay [3] and in assay [4] was “inactive” each time. Moreover, the Potency in assay [9] was 17.6 µM (active). The molecule was classed as inactive in [5], in assay [6], in [7] and in assay [8].

In the case of `Cc1c[nH]c(=S)[nH]c1=O`, the Potency result in [3] and in [4] was “inactive” in each case. For the same molecule, the molecule was classed as inactive in assay [5], in assay [6], in [7] and in assay [8].

For the molecule `CCCCC(=O)O[C@]1(C(=O)CO)[C@H](C)C[C@H]2[C@@H]3CCC4=CC(=O)C=C[C@]4(C)[C@@]3(F)[C@@H](O)C[C@@]21C`, the Potency entry in [1] and in assay [3] was “inactive” each time. In addition, the Potency in assay [9] was 10.6 µM (active). Besides, the molecule was called inactive in assay [5], in assay [6], in assay [7] and in assay [8].

Values taken from PubChem BioAssay (Tox21).
